The values that follow come from the supplement of paper PMC9135407.

The test system of this test is primary human hepatic stellate cells (donor 1). Briefly: scaled lipid accumulation score (0 = DMSO-like, 1 = nortriptyline-like); higher = stronger HSC inactivation (lipid re-accumulation), active = hit call of the paper. The following applies: 48 h. The method, then:
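Primary lipid accumulation screen in primary human hepatic stellate cell myofibroblasts (donor 1, passage 8) in 384-well plates. 100 nL of library compound was pin-transferred into 30 µL medium in duplicate, and cells were treated for 48 h. The 'Scaled' score combines distance from plate baseline, toxicity and reproducibility penalties, and is normalised to nortriptyline (positive) and DMSO (negative) controls on each plate. A hit is defined as scaled >0.85 or among the top 3 wells per plate.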

Where [1] appears, read: library stock concentration: 10 mM.
Setting [2] is: library stock concentration: 3.33 mM.
[3] abbreviates: library stock concentration: 80 uM.
Setting [4] is: library stock concentration: 400 uM.
[5] abbreviates: library stock concentration: 2 mM.
Setting [6] is: library stock concentration: 1 mM.
Setting [7] is: library stock concentration: 100 uM.

Molecules are shown by their SMILES. Several values for one entry are separate records, joined by “and”; a condition that tells them apart may be missing. Equal values may be shown once. Where a name gives a salt, the structure may show the parent alone. About 620 (11%) of roughly 5,800 compounds showed activity. Only a selection was taken, and actives are over-represented in it overall. A number with no mark means an inactive call.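 Rule for the calls: active = score above a cut-off or among the top three wells of a plate; in these data no inactive exceeds 0.85.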

With `CC(C)(C)c1ccc(S(=O)(=O)/C=C/C#N)cc1` [listing 1 of 2 here], under setting [1], the “scaled lipid accumulation score” value was 1.12 (active). As for `CC(C)(C)c1ccc(S(=O)(=O)/C=C/C#N)cc1` [listing 2 of 2 here], the “scaled lipid accumulation score” value under setting [1] was 0.172. `Cc1ccc(S(=O)(=O)/C=C/C#N)cc1` [listing 1 of 2 here]: the “scaled lipid accumulation score” value under setting [1] is 0.931 (active). For `Cc1ccc(S(=O)(=O)C=CC#N)cc1`, the “scaled lipid accumulation score” value reads like this: under setting [2], 0.718; under setting [1], 0.445. Take `CC(C)(C)c1ccc(S(=O)(=O)Nc2ccc(-n3ccnc3)cc2)cc1` [Stem-Cell Factor/c-Kit Inhibitor, ISCK03]: the “scaled lipid accumulation score” value under setting [2] is ≤ 0. `Cc1ccc(S(=O)(=O)/C=C/C#N)cc1` [listing 2 of 2 here]: the “scaled lipid accumulation score” value by setting is: under setting [3], ≤ -0.001; under setting [4], ≤ -0.001; under setting [5], 0.813; under setting [2], 0.807; under setting [1], 0.729 and 0.437; (library stock concentration: 24.1 mM) 0.648. `Cc1cc2c(C(=O)NCC(C)c3ccccc3)c(O)c(O)cc2c(O)c1-c1c(C)cc2c(C(=O)NCC(C)c3ccccc3)c(O)c(O)cc2c1O` (centres undefined) [Sabutoclax]: the “scaled lipid accumulation score” value reads like this: under setting [2], 0.768; under setting [1], 0.582. Take `COc1cc(CCc2cc(NC(=O)c3ccc(N4CC(C)NC(C)C4)cc3)n[nH]2)cc(OC)c1` (centres undefined): the “scaled lipid accumulation score” value was ≤ -0.016 under setting [3]; ≤ -0.016 under setting [4]; 0.369 under setting [5]; 0.476 under setting [2]; 0.5 under setting [1]. For `CC(Cc1ccccc1)Nc1ncnc2c1ncn2C1OC(CO)C(O)C1O` (stereo not drawn) [R(-)-N6-(2-Phenylisopropyl)adenosine], the “scaled lipid accumulation score” value under setting [1] was ≤ -0.055. Turning to `N#Cc1c(O)c2c(-c3ccc(-c4ccccc4O)cc3)csc2[nH]c1=O`, the “scaled lipid accumulation score” value under setting [2] is 0.004; the “scaled lipid accumulation score” value under setting [1] was ≤ 0 and 0.001. Take `CC1(C)S[C@@H]2[C@H](NC(=O)COc3ccccc3)C(=O)N2[C@H]1C(=O)O` [Penicillin v potassium]: the “scaled lipid accumulation score” value was 0.003 (library stock concentration: 5.1 mM) and ≤ 0 under setting [1]. `CC1(C)S[C@@H]2[C@H](NC(=O)COc3ccccc3)C(=O)N2[C@H]1C(=O)O` [Penicillin V]: under setting [1], the “scaled lipid accumulation score” value was ≤ 0. On to `Cc1ccc(Sc2cncc3sc(C(N)=O)cc23)cc1`, for which the “scaled lipid accumulation score” value under setting [2] was 0.183; the “scaled lipid accumulation score” value under setting [1] is 0.478 and 0.373. With `CCOC(=O)CCC(=O)O[C@H]1[C@H](O[C@@H]2[C@@H](C)[C@H](O[C@H]3C[C@@](C)(OC)[C@@H](O)[C@H](C)O3)[C@@H](C)C(=O)O[C@H](CC)[C@@](C)(O)[C@H](O)[C@@H](C)C(=O)[C@H](C)C[C@@]2(C)O)O[C@H](C)C[C@@H]1N(C)C` [Eryped], under setting [1], the “scaled lipid accumulation score” value was ≤ 0.

For `CCOC(=O)CCC(=O)O[C@H]1[C@H](O[C@@H]2[C@@H](C)[C@H](O[C@H]3C[C@@](C)(OC)[C@@H](O)[C@H](C)O3)[C@@H](C)C(=O)O[C@H](CC)[C@@](C)(O)[C@H](O)[C@@H](C)C(=O)[C@H](C)C[C@@]2(C)O)O[C@H](C)C[C@@H]1N(C)C` [Erythromycin ethylsuccinate], the “scaled lipid accumulation score” value is ≤ -0.001 (library stock concentration: 2.3 mM) and ≤ 0 under setting [1]. In the case of `Nc1c2c(nc3ccccc13)CCCC2` [Tacrine hydrochloride], under setting [1], the “scaled lipid accumulation score” value was 0.064. As to `Nc1c2c(nc3ccccc13)CCCC2` [Tacrine (hydrochloride)], under setting [6], the “scaled lipid accumulation score” value was 0.026.

Take `Nc1c2c(nc3ccccc13)CCCC2` [9-Amino-1,2,3,4-tetrahydroacridine hydrochloride]: the “scaled lipid accumulation score” value under setting [1] was 0.401. Consider `Nc1c2c(nc3ccccc13)CCCC2`, for which the “scaled lipid accumulation score” value (library stock concentration: 9.7 mM) was 0.039. Consider `Cl.Cl.c1ccc2c(NCCCCCCCNc3c4c(nc5ccccc35)CCCC4)c3c(nc2c1)CCCC3` [bis(7)-Tacrine], for which the “scaled lipid accumulation score” value under setting [6] was 1.11 (active). With `Nc1c2c(nc3ccccc13)CCCC2O` (centres undefined) [Hydroxytacrine maleate], the “scaled lipid accumulation score” value is ≤ -0.006 (library stock concentration: 9.3 mM) and 0.056 under setting [1]. Turning to `CCCCCC(=O)CC[C@H]1C=CC(=O)[C@@H]1C/C=C\CCCC(=O)O` [13,14-dihydro-15-keto Prostaglandin A2], under setting [6], the “scaled lipid accumulation score” value is ≤ 0. On the same count and under the same terms, then `CCCCC[C@H](O)/C=C/[C@H]1C2CC(CO2)[C@@H]1C/C=C/CCCC(=O)O` (some centres undefined), with ≤ 0. Same read-out and setting: then `CCCCC[C@](C)(O)/C=C/[C@@H]1[C@@H](C/C=C\CCCC(=O)O)[C@@H](O)C[C@H]1O` [15(S)-15-methyl Prostaglandin F2.alpha.], with ≤ 0.

On to `CCCCC/C=C\C/C=C\CC1OC1C/C=C\CCCC(=O)O` (centres undefined) [8,9-Epoxyeicosatrienoic acid], for which the “scaled lipid accumulation score” value under setting [7] was ≤ -0.021.

For the compound `CNC(=O)c1cc(Oc2ccc(NC(=O)Nc3ccc(Cl)c(C(F)(F)F)c3)c(F)c2)ccn1` [Regorafenib], the “scaled lipid accumulation score” value under setting [3] is ≤ -0.016, the “scaled lipid accumulation score” value under setting [4] is 0.033, the “scaled lipid accumulation score” value under setting [5] was ≤ -0.016 and the “scaled lipid accumulation score” value under setting [1] was ≤ -0.016.

As to `CNC(=O)c1cc(Oc2ccc(NC(=O)Nc3ccc(Cl)c(C(F)(F)F)c3)cc2)ccn1` [Sorafenib  (Nexavar, BAY43-9006) (2 mM)], the “scaled lipid accumulation score” value under setting [5] is 0.299. Take `CNC(=O)c1cc(Oc2ccc(NC(=O)Nc3ccc(Cl)c(C(F)(F)F)c3)c(F)c2)ccn1` [Regorafenib (BAY 73-4506)]: the “scaled lipid accumulation score” value runs as follows: under setting [2], ≤ 0; under setting [1], ≤ 0. As for `CNC(=O)c1cc(Oc2ccc(NC(=O)Nc3ccc(Cl)c(C(F)(F)F)c3)cc2)ccn1` [Sorafenib  (Nexavar, BAY43-9006) (0.4 mM)], the “scaled lipid accumulation score” value under setting [4] was 0.021. On to `CNC(=O)c1cc(Oc2ccc(NC(=O)Nc3ccc(Cl)c(C(F)(F)F)c3)cc2)ccn1` [Sorafenib (Nexavar, BAY43-9006) (10 mM)], for which the “scaled lipid accumulation score” value under setting [1] was 1.21 (active). `CNC(=O)c1cc(Oc2ccc(NC(=O)Nc3ccc(Cl)c(C(F)(F)F)c3)cc2)ccn1` [Sorafenib]: the “scaled lipid accumulation score” value under setting [2] is ≤ 0 and the “scaled lipid accumulation score” value under setting [1] is ≤ 0. Consider `CNC(=O)c1cc(Oc2ccc(NC(=O)Nc3ccc(Cl)c(C(F)(F)F)c3)cc2)ccn1` [Sorafenib Tosylate], for which the “scaled lipid accumulation score” value runs as follows: under setting [2], 0.005; under setting [1], ≤ 0. As for `CNC(=O)c1cc(Oc2ccc(NC(=O)Nc3ccc(Cl)c(C(F)(F)F)c3)cc2)ccn1`, the “scaled lipid accumulation score” value was 0.04 under setting [3], 0.075 under setting [4], ≤ 0 under setting [5] and 0.672 under setting [1]. Turning to `CC1(C(=O)O)NCCc2cc(O)c(O)cc21` (centres undefined) [Salsolinol-1-carboxylic acid], under setting [1], the “scaled lipid accumulation score” value is 0.05.

Consider `NC/C=C/C(=O)O` [(E)-4-amino-2-butenoic acid], for which, under setting [1], the “scaled lipid accumulation score” value was ≤ 0. Take `CCn1cc(-c2ccnc3[nH]c(-c4cccc(CN(C)C)c4)cc23)c(-c2ccc(NC(=O)N(C)C)cc2)n1` [listing 1 of 2 here]: the “scaled lipid accumulation score” value was ≤ 0 under setting [3], ≤ 0 under setting [4] and 0.222 under setting [5]. Regarding `CN(C)C(=O)Nc1cccc(-c2ccc(N(C)C)cc2)c1` [Atglistatin], the “scaled lipid accumulation score” value under setting [2] was 0.012 and the “scaled lipid accumulation score” value under setting [1] is 0.076. Take `CCn1cc(-c2ccnc3[nH]c(-c4cccc(CN(C)C)c4)cc23)c(-c2ccc(NC(=O)N(C)C)cc2)n1` [listing 2 of 2 here]: the “scaled lipid accumulation score” value under setting [1] is 0.863 (active).

As to `NCCNCCNCCN` [Trientine hydrochloride], the “scaled lipid accumulation score” value (library stock concentration: 9.1 mM) was ≤ 0.

`CC(=O)Oc1ccc2c(c1)CC[C@@H]1[C@@H]2CC[C@]2(C)[C@@H](OC(C)=O)CC[C@@H]12` [Estradiol diacetate]: the “scaled lipid accumulation score” value under setting [1] was ≤ 0. For the compound `N#C[C@@H]1C[C@@H]2C[C@@H]2N1C(=O)[C@@H](N)C12CC3CC(CC(O)(C3)C1)C2`, the “scaled lipid accumulation score” value under setting [1] was ≤ 0. As for `N#C[C@@H]1C[C@@H]2C[C@@H]2N1C(=O)[C@@H](N)C12CC3CC(CC(O)(C3)C1)C2` [Saxagliptin], the “scaled lipid accumulation score” value runs as follows: under setting [2], ≤ 0; under setting [1], ≤ 0. Regarding `O=C(O)CCC/C=C\C[C@H]1C(=O)C[C@@H](O)[C@@H]1/C=C/[C@@H](O)Cc1ccccc1` [16-phenyl tetranor Prostaglandin E2], the “scaled lipid accumulation score” value under setting [6] is ≤ 0.

With `CCCCn1c(=O)c2[nH]c(C34CC5CC(CC3C5)C4)nc2n(CCCO)c1=O`, the “scaled lipid accumulation score” value under setting [1] was ≤ -0.001. Same read-out and setting: for `CN1CCN2c3ncccc3Cc3ccccc3C2C1` (centres undefined) [Mirtazepine] the value was 0.053. On to `CN1CCN2c3ccccc3Cc3ccccc3C2C1` (centres undefined) [Mianserin hydrochloride], for which the “scaled lipid accumulation score” value runs as follows: (library stock concentration: 6.6 mM) 0.236; under setting [1], 0.398. Consider `CN1CCN2c3ccccc3Cc3ccccc3C2C1.Cl` (centres undefined) [Mianserin hydrochloride], for which the “scaled lipid accumulation score” value under setting [1] was 0.869 (active). As for `CN1CCN2c3ncccc3Cc3ccccc3C2C1` (centres undefined) [Mirtazapine], the “scaled lipid accumulation score” value is ≤ 0 under setting [2] and 0.104 under setting [1]. As to `CN1CCN2c3ncccc3Cc3ccccc3C2C1` (centres undefined), the “scaled lipid accumulation score” value under setting [1] was 0.409. In the case of `CN1CCN2c3ccccc3Cc3ccccc3C2C1` (centres undefined) [Mianserin HCl], the “scaled lipid accumulation score” value by setting is: under setting [2], 0.172; under setting [1], 0.188. For `CN1CCN2c3ccccc3Cc3ccccc3C2C1` (centres undefined) [Mianserine hydrochloride], the “scaled lipid accumulation score” value is 0.681. For `CN1CCN2c3ncccc3Cc3ccccc3C2C1` (centres undefined) [mirtazapine], under setting [1], the “scaled lipid accumulation score” value is 0.317. For the compound `CN1CCN2c3ccccc3Cc3ccccc3C2C1` (centres undefined) [Mianserin hcl], the “scaled lipid accumulation score” value (library stock concentration: 7.6 mM) is 0.348. For `Cc1c(C)c2c(c(C)c1O)CC[C@@](C)(CCC[C@H](C)CCC[C@H](C)CCCC(C)C)O2` (racemic) [Tocopherol (R,S)], the “scaled lipid accumulation score” value is ≤ 0. Turning to `CN1CCN(c2c(F)cc3c(=O)c(C(=O)O)cn(CCF)c3c2F)CC1` [Fleroxacin], where the note is “library stock concentration: 5.4 mM”, the “scaled lipid accumulation score” value is ≤ 0. In the case of `CCCCCC(=O)/C=C/C=C\C/C=C\C/C=C\CCCC(=O)O` [15-Ketoicosatetraenoic acid], the “scaled lipid accumulation score” value under setting [7] was ≤ -0.021.

In the case of `CC(=O)Nc1ncc([N+](=O)[O-])s1` [Nithiamide], the “scaled lipid accumulation score” value reads like this: under setting [2], ≤ 0; under setting [1], ≤ -0.001. `COc1ccc(CNC(=O)Nc2ncc([N+](=O)[O-])s2)cc1` [listing 1 of 2 here]: the “scaled lipid accumulation score” value under setting [1] is 0.864 (active). As to `CC(=O)Nc1ncc([N+](=O)[O-])s1`, the “scaled lipid accumulation score” value under setting [1] was ≤ 0. For the compound `COc1ccc(CNC(=O)Nc2ncc([N+](=O)[O-])s2)cc1` [GSK-3b Inhibitor VIII], the “scaled lipid accumulation score” value under setting [2] was ≤ 0. On the same count and under the same terms, for `COc1ccc(CNC(=O)Nc2ncc([N+](=O)[O-])s2)cc1` [listing 2 of 2 here] the value was 0.006.
